According to PubChem BioAssay (Tox21):
A number with no mark means an inactive call. Results filed as inconclusive are left out. Where a call stands in place of a potency, no number is given. Calls of active or inactive are those of the source. Unless noted, the call rests on the fitted dose curve.

Experiments:
[1] = target: KiSS-1 receptor (Homo sapiens) (UniProt Q969F8); test: Human kisspeptin (KISS1R) small molecule agonists, calcium flux assay in KISS1R-HEK293 cells (AID 1920064; active means well fitted activation curve with a large enough effect in the repeat runs)
Procedure, shortened: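 Cell line: HEK293, stable human KISS1R. Dye loading 1 h at 37 C after 18 h culture. Read: kinetic fluorescence, 480/540 nm, 3 min at 1 s intervals.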

[2] = p53 small molecule agonists, cell-based qHTS assay with rat liver microsomes (AID 1963578)
Procedure, shortened: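 Fluorescence from a beta-lactamase reporter under a p53 response element was measured after cells had been incubated 16 h at 37 C with test compound and rat liver microsomes plus NADPH (0.5 mg/mL final each).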

[3] = p53 small molecule agonists, cell-based qHTS assay with human liver microsomes: qHTS cell viability counter screen (AID 1963579); further: nearly all actives have a fitted effect of over 45% in size; further: potency means the concentration at half of the fitted maximal effect
Procedure, shortened: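 Seed p53RE-bla cells at 4,000 per well; incubate 5 h at 37 C; add compound, human liver microsomes and NADPH; incubate 16 h at 37 C; add CellTiter-Glo; after 30 min at room temperature, read luminescence.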

[4] = p53 small molecule agonists, cell-based qHTS assay with rat liver microsomes: qHTS cell viability counter screen (AID 1963580); further: nearly all actives have a fitted effect of over 45% in size
Procedure, shortened: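 After the beta-lactamase ratio was read, CellTiter-Glo was added to the same wells and luminescence measured at 30 min; cells had been treated 16 h at 37 C with compounds, rat liver microsomes and NADPH (0.5 mg/mL final each).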

[5] = p53 small molecule agonists, cell-based qHTS assay: qHTS cell viability counter screen (AID 1963581); further: nearly all actives have a fitted effect of over 45% in size
Procedure, shortened: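 ATP content measured by luminescence in HCT-116 p53RE-bla cells treated 16 h at 37 C, same wells as the reporter screen.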

[6] = p53 small molecule agonists, cell-based qHTS assay (AID 1963582; active means well fitted activation curve with a large enough effect in the signal ratio in the repeat runs, not every such curve was filed as active; the % refers to the signal ratio)
Procedure, shortened: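 16 h compound exposure (37 C) of p53 response element–bla cells, preceded by 5 h recovery at 37 C/5% CO2; read-out via LiveBLAzer B/G FRET substrate, 2 h RT, fluorescence intensity.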

[7] = target: Beta-2 adrenergic receptor (Homo sapiens) (UniProt P07550); test: Adrenergic beta2 receptor (ADRB2) small molecule antagonists, cell-based qHTS assay (AID 1963592); further: nearly all actives have a fitted effect of over 50% in size; further: potency means the concentration at half of the fitted maximal effect
Procedure, shortened: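 Assay format: CHO-ADRB2 cells, 18-20hr seeding at 37C/5% CO2, then compound plus 1nM isoproterenol agonist mix for 0.5hr RT. Homogeneous time-resolved fluorescence cAMP detection after 1hr, expressed as 665/615 nm ratio.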

[8] = target: D(2) dopamine receptor (Homo sapiens) (UniProt P14416); test: Dopamine D2 receptor (DRD2) small molecule antagonists, cell-based qHTS assay (AID 1963595; active means well fitted inhibition curve with a large enough effect in the signal ratio in the repeat runs, with a control signal flat; the % refers to the signal ratio; further: potency means the concentration at half of the fitted maximal effect)
Procedure, shortened: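 Antagonist mode in DRD2-HEK293 cells: after compound addition with 0.1 mM Ro20-1724, cells received quinpirole (12 nM) and NKH477 (200 nM) for 30 min at room temperature; HTRF cAMP read after 1 h detection.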

[9] = G protein-coupled receptor (GPCR) small molecule agonists, calcium flux assay: HEK293 wild type cell line counter screen (AID 1920065)
Procedure, shortened: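 Tox21 10K compounds, 15 concentrations each in triplicate, pin-transferred in DMSO onto dye-loaded cells; kinetic read at 480/540 nm for 3 min, 1 s intervals.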

[10] = target: 5-hydroxytryptamine receptor 2A (Homo sapiens) (UniProt P28223); test: 5-hydroxytryptamine receptor 2A (HTR2A) small molecule antagonists, cell-based qHTS assay (AID 1963586); further: nearly all actives have a fitted effect of over 45% in size; further: potency means the concentration at half of the fitted maximal effect
Procedure, shortened: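 CHO cells stably expressing human HTR2A were plated for 18 h at 37 C, then loaded with calcium dye for 1 h. Compounds were preincubated 5 min at room temperature before DOI (4 nM solution) was added. Kinetic fluorescence was read for 3 min.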

[11] = target: Muscarinic acetylcholine receptor M1 (Homo sapiens) (UniProt P11229); test: Cholinergic receptor muscarinic 1 (CHRM1) small molecule antagonists, cell-based qHTS assay (AID 1963588); further: nearly all actives have a fitted effect of over 40% in size
Procedure, shortened: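 Compounds were tested at 15 concentrations in three independent runs. Dye-loaded CHRM1-CHO cells were exposed 5 min at room temperature before stimulation by acetylcholine added at 50nM. Intracellular calcium was read kinetically on FDSS for 3 min.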

[12] = target: Muscarinic acetylcholine receptor M1 (Homo sapiens) (UniProt P11229); test: Cholinergic receptor muscarinic 1 (CHRM1) small molecule agonists, cell-based qHTS assay (AID 1963589); further: nearly all actives have a fitted effect of over 35% in size
Procedure, shortened: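 Homogeneous fluorescence calcium flux, agonist mode. Human M1-expressing CHO cells; compound dosed at 15 concentrations, three independent runs; signal sampled every 1 sec.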

[13] = cAMP Responsive Elements (CRE) small molecule agonists, cell-based qHTS assay (AID 1963590)
Procedure, shortened: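 HEK 293T cells stably bearing CRE-bla were plated at 2,000 cells per well and rested 18 h. Compounds, positive controls or DMSO were added for 3 h at 37 C. LiveBLAzer B/G substrate was then loaded for 2 h at room temperature.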

[14] = cAMP Responsive Elements (CRE) small molecule antagonists, cell-based qHTS assay (AID 1963591; active means well fitted inhibition curve with a large enough effect in the signal ratio in the repeat runs, not every such curve was filed as active; the % refers to the signal ratio)
Procedure, shortened: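 First, CRE-bla HEK293T cells settled 18 h at 37 C. Next, compound and 0.25 uM final NKH477 were applied for 3 h. Last, LiveBLAzer B/G substrate was loaded for 2 h at room temperature.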

[15] = target: 5-hydroxytryptamine receptor 2A (Homo sapiens) (UniProt P28223); test: 5-hydroxytryptamine receptor 2A (HTR2A) small molecule agonists, cell-based qHTS assay (AID 1963587); further: nearly all actives have a fitted effect of over 30% in size; further: potency means the concentration at half of the fitted maximal effect
Procedure, shortened: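 CHO cells stably expressing human HTR2A, plated 18 h, loaded with calcium dye 1 h at 37 C. Agonist mode: compounds added and intracellular calcium fluorescence recorded kinetically for 2 min at 1 sec intervals.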

[16] = target: Beta-2 adrenergic receptor (Homo sapiens) (UniProt P07550); test: Adrenergic beta2 receptor (ADRB2) small molecule agonists, cell-based qHTS assay (AID 1963593);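 further: CHO cells stably overexpressing human ADRB2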
Procedure, shortened: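 CHO cells stably over-expressing ADRB2 were plated overnight at 37C, then dosed with compounds plus a stimulation mix containing 100uM IBMX and 25uM Ro-20-1724 for 0.5hr at room temperature. cAMP was measured by HTRF competition, 1hr.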

[17] = target: D(2) dopamine receptor (Homo sapiens) (UniProt P14416); test: Dopamine D2 receptor (DRD2) small molecule agonists, cell-based qHTS assay (AID 1963594); further: nearly all actives have a fitted effect of over 35% in size
Procedure, shortened: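 HEK293 cells stably expressing human DRD2, pre-treated with PDE inhibitor Ro20-1724 (0.1 mM final) and compound 10 min at room temperature, then stimulated with NKH477 (200nM […]) for 30 min. cAMP read by HTRF (665/620 nm).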

[18] = target: Gonadotropin-releasing hormone receptor (Homo sapiens) (UniProt P30968); test: Human gonadotropin-releasing hormone receptor (GnRHR) small molecule agonists, calcium flux assay in GnRHR-HEK293 cells (AID 1920063); further: nearly all actives have a fitted effect of over 35% in size
Procedure, shortened: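 Compounds dissolved in DMSO are pin-transferred onto dye-loaded GnRHR-HEK293 cells, which were seeded 18 h before at 37 C/5% CO2. Calcium signal is read as fluorescence intensity at 1 s intervals for 3 min.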

[19] = p53 small molecule agonists, cell-based qHTS assay with human liver microsomes (AID 1963577)
Procedure, shortened: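 Cells carrying a p53-responsive bla reporter were rested 5 h (37 C, 5% CO2) before compound transfer. Human liver microsomes plus NADPH, 0.5 mg/mL final apiece, supplied metabolism during the 16 h 37 C exposure.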

Sequence of 5-hydroxytryptamine receptor 2A (Homo sapiens) (P28223 whole entry, looked up): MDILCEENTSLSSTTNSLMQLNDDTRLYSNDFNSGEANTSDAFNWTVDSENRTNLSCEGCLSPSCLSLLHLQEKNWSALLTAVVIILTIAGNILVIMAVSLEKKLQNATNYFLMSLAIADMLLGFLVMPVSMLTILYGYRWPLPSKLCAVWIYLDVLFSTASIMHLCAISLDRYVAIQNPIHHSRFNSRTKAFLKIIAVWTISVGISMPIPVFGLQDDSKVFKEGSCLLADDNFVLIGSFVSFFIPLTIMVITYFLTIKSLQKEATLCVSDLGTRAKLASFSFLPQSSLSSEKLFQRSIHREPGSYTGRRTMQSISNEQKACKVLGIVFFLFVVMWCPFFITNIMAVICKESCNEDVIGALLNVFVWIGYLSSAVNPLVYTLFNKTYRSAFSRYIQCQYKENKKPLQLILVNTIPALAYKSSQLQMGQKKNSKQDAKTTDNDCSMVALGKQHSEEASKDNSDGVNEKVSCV
Sequence of Gonadotropin-releasing hormone receptor (Homo sapiens) (P30968 whole entry, looked up): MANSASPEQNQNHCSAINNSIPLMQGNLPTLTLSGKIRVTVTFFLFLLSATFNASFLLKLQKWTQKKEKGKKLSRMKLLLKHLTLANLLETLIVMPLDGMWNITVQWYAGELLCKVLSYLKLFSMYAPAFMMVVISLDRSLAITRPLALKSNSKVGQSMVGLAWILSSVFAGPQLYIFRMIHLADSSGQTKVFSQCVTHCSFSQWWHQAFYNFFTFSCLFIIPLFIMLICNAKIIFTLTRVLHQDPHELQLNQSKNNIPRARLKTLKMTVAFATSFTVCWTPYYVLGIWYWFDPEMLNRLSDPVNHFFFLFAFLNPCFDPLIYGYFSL
Sequence of Beta-2 adrenergic receptor (Homo sapiens) (P07550 whole entry, looked up): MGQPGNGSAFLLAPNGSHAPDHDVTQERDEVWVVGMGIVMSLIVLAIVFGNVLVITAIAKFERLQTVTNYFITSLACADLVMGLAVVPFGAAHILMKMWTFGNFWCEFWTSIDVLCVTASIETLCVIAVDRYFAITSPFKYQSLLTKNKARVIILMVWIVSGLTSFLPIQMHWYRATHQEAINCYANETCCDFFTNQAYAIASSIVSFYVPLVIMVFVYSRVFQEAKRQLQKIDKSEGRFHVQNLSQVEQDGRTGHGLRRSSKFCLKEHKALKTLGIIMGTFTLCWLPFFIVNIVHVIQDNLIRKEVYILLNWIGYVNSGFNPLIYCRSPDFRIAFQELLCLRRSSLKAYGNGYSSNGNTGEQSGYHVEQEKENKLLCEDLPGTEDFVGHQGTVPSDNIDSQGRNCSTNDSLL
Sequence of Muscarinic acetylcholine receptor M1 (Homo sapiens) (P11229 whole entry, looked up): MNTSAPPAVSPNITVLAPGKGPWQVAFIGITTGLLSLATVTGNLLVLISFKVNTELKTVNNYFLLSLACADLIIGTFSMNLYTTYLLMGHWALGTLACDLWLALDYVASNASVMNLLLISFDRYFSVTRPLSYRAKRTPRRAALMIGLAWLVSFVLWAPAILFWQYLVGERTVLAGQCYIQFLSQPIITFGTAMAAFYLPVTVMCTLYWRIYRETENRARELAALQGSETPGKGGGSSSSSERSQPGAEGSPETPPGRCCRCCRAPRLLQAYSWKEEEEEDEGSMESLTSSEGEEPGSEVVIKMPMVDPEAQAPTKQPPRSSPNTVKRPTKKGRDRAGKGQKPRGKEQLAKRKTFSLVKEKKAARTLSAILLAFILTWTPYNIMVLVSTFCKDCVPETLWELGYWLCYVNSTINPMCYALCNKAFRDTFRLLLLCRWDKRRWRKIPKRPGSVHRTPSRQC
Sequence of KiSS-1 receptor (Homo sapiens) (Q969F8 whole entry, looked up): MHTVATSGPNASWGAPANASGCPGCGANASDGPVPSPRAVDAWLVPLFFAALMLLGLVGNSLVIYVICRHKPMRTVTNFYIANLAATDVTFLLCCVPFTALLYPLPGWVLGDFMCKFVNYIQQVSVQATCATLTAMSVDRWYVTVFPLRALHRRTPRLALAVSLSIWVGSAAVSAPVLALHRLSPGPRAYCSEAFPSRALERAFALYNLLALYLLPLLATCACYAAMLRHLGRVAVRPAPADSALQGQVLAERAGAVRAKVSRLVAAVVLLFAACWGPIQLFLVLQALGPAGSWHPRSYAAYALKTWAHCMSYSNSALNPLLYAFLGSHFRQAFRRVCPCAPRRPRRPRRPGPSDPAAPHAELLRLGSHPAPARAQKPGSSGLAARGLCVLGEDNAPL
Sequence of D(2) dopamine receptor (Homo sapiens) (P14416 whole entry, looked up): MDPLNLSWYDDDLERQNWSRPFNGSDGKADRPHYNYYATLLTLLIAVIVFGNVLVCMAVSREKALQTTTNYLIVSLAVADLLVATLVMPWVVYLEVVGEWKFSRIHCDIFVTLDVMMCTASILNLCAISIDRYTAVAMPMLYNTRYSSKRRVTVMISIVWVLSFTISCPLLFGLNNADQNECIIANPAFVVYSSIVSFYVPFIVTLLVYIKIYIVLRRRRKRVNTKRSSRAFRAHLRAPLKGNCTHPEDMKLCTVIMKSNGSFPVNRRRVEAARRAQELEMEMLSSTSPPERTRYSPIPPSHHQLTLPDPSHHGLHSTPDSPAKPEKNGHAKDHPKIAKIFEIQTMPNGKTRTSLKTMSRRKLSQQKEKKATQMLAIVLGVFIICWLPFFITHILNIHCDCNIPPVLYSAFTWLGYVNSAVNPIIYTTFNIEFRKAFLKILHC

## C#C[C@]1(O)CC[C@H]2[C@@H]3[C@H](C)CC4=C(CCC(=O)C4)[C@H]3CC[C@@]21C
[1]
  Potency: inactive
[2]
  Potency: inactive
[3]
  Potency: inactive
[4]
  Potency: inactive
[5]
  Potency: inactive
[6]
  Potency: inactive
[7]
  Potency: 23.7 µM (active)
[8]
  Potency: inactive

## Brc1ccccc1-c1ccccc1
[1]
  Potency: inactive
[9]
  Potency: inactive
[2]
  Potency: inactive
[3]
  Potency: inactive
[4]
  Potency: inactive
[6]
  Potency: inactive
[10]
  Potency: 17.8 µM (active)
[11]
  Potency: inactive
[12]
  Potency: inactive
[13]
  Potency: inactive
[14]
  Potency: inactive
[7]
  Potency: inactive
[8]
  Potency: inactive

## COc1ccc2ccccc2c1
[10]
  Potency: 33.4 µM (active)
[15]
  Potency: inactive
[11]
  Potency: inactive
[12]
  Potency: inactive
[7]
  Potency: inactive
[16]
  Potency: inactive
[17]
  Potency: inactive
[8]
  Potency: inactive

## S=P(N1CC1)(N1CC1)N1CC1
[1]
  Potency: inactive
[9]
  Potency: inactive
[3]
  Potency: inactive
[4]
  Potency: inactive
[5]
  Potency: inactive
[6]
  Potency: inactive
[10]
  Potency: inactive
[11]
  Potency: inactive
[13]
  Potency: inactive
[17]
  Potency: inactive

## O=C(Oc1ccccc1)c1cccc(C(=O)Oc2ccccc2)c1
[1]
  Potency: inactive
[9]
  Potency: inactive
[3]
  Potency: inactive
[4]
  Potency: inactive
[15]
  Potency: inactive
[11]
  Potency: inactive
[12]
  Potency: inactive
[17]
  Potency: inactive

## Nc1ccc(N)c([N+](=O)[O-])c1
[10]
  Potency: inactive
[11]
  Potency: inactive
[12]
  Potency: inactive

## COC(C)=O
[1]
  Potency: inactive
[9]
  Potency: inactive
[3]
  Potency: inactive
[4]
  Potency: inactive
[5]
  Potency: inactive
[10]
  Potency: inactive
[15]
  Potency: inactive
[11]
  Potency: inactive
[12]
  Potency: inactive
[13]
  Potency: inactive
[7]
  Potency: inactive
[8]
  Potency: inactive

## Cc1c(C)n(Cc2ccccc2)c2ccc(C(=O)OCCN(C)C)cc12
[18]
  Potency: inactive
[9]
  Potency: inactive
[19]
  Potency: inactive
[2]
  Potency: inactive
[3]
  Potency: inactive
[4]
  Potency: inactive
[5]
  Potency: inactive
[10]
  Potency: 16.3 µM (active)
[11]
  Potency: inactive
[13]
  Potency: inactive
[7]
  Potency: inactive
[17]
  Potency: inactive
[8]
  Potency: 33.5 µM (active)

## O=C1CN(/N=C/c2ccc([N+](=O)[O-])o2)C(=O)N1
[1]
  Potency: inactive
[9]
  Potency: inactive
[7]
  Potency: inactive
[16]
  Potency: inactive
[8]
  Potency: inactive

## CCCCCCCCCCCCCCOS(=O)(=O)O
[18]
  Potency: inactive
[9]
  Potency: inactive
[19]
  Potency: inactive
[2]
  Potency: inactive
[3]
  Potency: inactive
[4]
  Potency: inactive
[6]
  Potency: inactive
[15]
  Potency: 43.6 µM (active)
[11]
  Potency: inactive
[13]
  Potency: inactive
[14]
  Potency: inactive
[7]
  Potency: inactive
[16]
  Potency: inactive
[17]
  Potency: inactive
[8]
  Potency: inactive

## C[C@@H](c1ncncc1F)C(O)(Cn1cncn1)c1ccc(F)cc1F (stereo partly specified)
[9]
  Potency: inactive
[19]
  Potency: inactive
[3]
  Potency: inactive
[4]
  Potency: inactive
[5]
  Potency: inactive
[6]
  Potency: inactive
[10]
  Potency: inactive
[15]
  Potency: inactive
[11]
  Potency: inactive
[12]
  Potency: inactive
[13]
  Potency: inactive
[14]
  Potency: inactive
[7]
  Potency: inactive
[16]
  Potency: inactive
[17]
  Potency: inactive
[8]
  Potency: inactive

## CC(=O)Nc1ccc(O)cc1
[1]
  Potency: inactive
[9]
  Potency: inactive
[13]
  Potency: inactive
[7]
  Potency: inactive
[17]
  Potency: inactive
[8]
  Potency: inactive

## O=C(O)C(=O)Cc1ccccc1
[1]
  Potency: inactive
[9]
  Potency: inactive
[19]
  Potency: inactive
[2]
  Potency: inactive
[4]
  Potency: inactive
[5]
  Potency: inactive
[6]
  Potency: inactive
[10]
  Potency: inactive
[15]
  Potency: inactive
[11]
  Potency: inactive
[12]
  Potency: inactive
[13]
  Potency: inactive
[14]
  Potency: inactive
[7]
  Potency: inactive
[16]
  Potency: inactive
[17]
  Potency: inactive
[8]
  Potency: inactive

## CC(C)COC(=O)CCCCC(=O)OCC(C)C
[18]
  Potency: inactive
[3]
  Potency: inactive
[4]
  Potency: inactive
[5]
  Potency: inactive
[10]
  Potency: inactive
[15]
  Potency: inactive
[11]
  Potency: inactive
[12]
  Potency: inactive
[13]
  Potency: inactive
[14]
  Potency: inactive

## CC[C@H](C)COC(=O)/C=C/c1ccc(N=Cc2ccc(OC)cc2)cc1
[18]
  Potency: inactive
[9]
  Potency: inactive
[19]
  Potency: inactive
[2]
  Potency: inactive
[5]
  Potency: inactive
[10]
  Potency: inactive
[11]
  Potency: inactive
[12]
  Potency: inactive
[14]
  Potency: inactive
[16]
  Potency: inactive

## CNCC[C@H](Oc1cccc2ccccc12)c1cccs1
[1]
  Potency: inactive
[9]
  Potency: inactive
[19]
  Potency: inactive
[2]
  Potency: inactive
[3]
  Potency: inactive
[5]
  Potency: inactive
[12]
  Potency: inactive
[13]
  Potency: inactive
[14]
  Potency: inactive
[8]
  Potency: inactive

## CC[C@@H]([C@H](C)O)n1ncn(-c2ccc(N3CCN(c4ccc(OC[C@@H]5CO[C@@](Cn6cncn6)(c6ccc(F)cc6F)C5)cc4)CC3)cc2)c1=O
[18]
  Potency: inactive
[9]
  Potency: inactive
[19]
  Potency: inactive
[2]
  Potency: inactive
[4]
  Potency: inactive
[5]
  Potency: inactive
[10]
  Potency: inactive
[15]
  Potency: inactive
[11]
  Potency: inactive
[12]
  Potency: inactive
[7]
  Potency: inactive
[16]
  Potency: inactive
[17]
  Potency: inactive
[8]
  Potency: inactive

## CC(C)(C)c1csc(-c2cc3cc(OCc4ccccc4CC(=O)O)ccc3o2)n1
[1]
  Potency: inactive
[9]
  Potency: inactive
[19]
  Potency: inactive
[3]
  Potency: 45.8 µM (active)
[10]
  Potency: inactive
[17]
  Potency: inactive
[8]
  Potency: inactive

## CCCCC/C(=C\c1ccccc1)CO
[1]
  Potency: inactive
[9]
  Potency: inactive
[19]
  Potency: inactive
[2]
  Potency: inactive
[3]
  Potency: inactive
[4]
  Potency: inactive
[5]
  Potency: inactive
[6]
  Potency: inactive
[10]
  Potency: inactive
[15]
  Potency: 54.3 µM (active)
[11]
  Potency: inactive
[12]
  Potency: inactive
[14]
  Potency: inactive
[7]
  Potency: inactive
[17]
  Potency: inactive
[8]
  Potency: inactive
